# Screening results as filed in PubChem BioAssay.
# A selection: hits, their analogues and other compounds. The true share with any hit is near 5.1%.
# Hsp90 Hop PPI = changes Hsp90-Hop TPR2A binding signal, up or down | AlphaScreen TPR2A-His6 binding biotin-Hsp90 C-terminal peptide | Potency, µM (highest dose often 57 µM), for the others: top-dose activity change, negative = inhibition | 71,000 tested, 0.44% active | AID 595; active = well fitted curve in either direction with a large enough effect; inconclusive = small, poorly fitted or top-dose-only effect, or another doubt; also: % is scaled to controls: 0 for no effect and ±100 for the full control effect
# TSHR ag = activates the human thyroid stimulating hormone receptor; P16473; HEK293-CNG-TSHR cells (CNG channel as cAMP sensor), membrane potential dye, cAMP; Potency, µM (series often up to 57.1 µM), for the others: at the highest dose activation, actives largely listed as activators; 73,000 tested, 0.48% active; AID 926; active = well fitted activation curve with a large enough effect in the main read-out, with a control signal flat, not every such curve was filed as active; inconclusive = small, poorly fitted or top-dose-only effect, or a change in a side signal; inactive = no such curve, though single readings can be large or run the other way; % of control where 0% means no effect;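 also: the control signal comes from parental cells without the receptor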
#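 HEK 293 cells stably expressing TSHR and a cAMP-gated CNG channel; parental CNG-only cells as counterscreen. Cells preloaded 60 min with membrane potential dye plus 100 uM RO 20-1724, then compound 30 min; fluorescence read at 590 nm.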
# Tau fil binding = tau filament binding. P10636. recombinant tau filaments, thioflavin S fluorescence, 15 h; filaments grown with octadecylsulfate alongside compound. Potency, µM (doses to about 57.1 µM), for inactives: at the top dose activity change, negative = inhibition. 71,000 tested, 2% active. AID 596;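 also: % is scaled to controls: 0 for no effect and ±100 for the full control effect; actives lower thioflavin S fluorescence by blocking filaments or displacing dye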
# Target sequence (P10636 whole entry, looked up): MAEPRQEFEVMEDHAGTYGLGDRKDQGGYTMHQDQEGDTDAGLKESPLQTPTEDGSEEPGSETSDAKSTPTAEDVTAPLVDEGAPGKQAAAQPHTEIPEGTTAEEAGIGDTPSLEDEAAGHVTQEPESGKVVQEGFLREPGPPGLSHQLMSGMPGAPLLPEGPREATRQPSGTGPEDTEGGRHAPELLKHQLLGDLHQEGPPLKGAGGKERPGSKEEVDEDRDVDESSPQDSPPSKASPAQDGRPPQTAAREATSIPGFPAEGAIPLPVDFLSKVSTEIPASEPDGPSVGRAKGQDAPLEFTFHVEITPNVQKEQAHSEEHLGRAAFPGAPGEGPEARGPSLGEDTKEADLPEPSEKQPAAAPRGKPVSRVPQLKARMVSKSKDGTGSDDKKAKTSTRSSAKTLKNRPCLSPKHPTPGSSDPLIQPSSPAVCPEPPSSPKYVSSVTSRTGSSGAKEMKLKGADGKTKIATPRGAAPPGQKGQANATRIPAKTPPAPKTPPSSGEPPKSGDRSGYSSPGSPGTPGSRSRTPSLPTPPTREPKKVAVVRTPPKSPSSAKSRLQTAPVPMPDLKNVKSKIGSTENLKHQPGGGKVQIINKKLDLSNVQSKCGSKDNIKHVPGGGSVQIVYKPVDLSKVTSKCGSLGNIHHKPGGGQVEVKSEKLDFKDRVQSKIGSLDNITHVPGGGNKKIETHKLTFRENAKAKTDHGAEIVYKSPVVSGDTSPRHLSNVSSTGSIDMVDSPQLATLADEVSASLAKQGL
#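 Thioflavine S fluorescence (ex 450, em 510 nm) reports filaments formed from 1 uM human tau plus 30 uM ODS over 15 h at 37 C (10 mM HEPES pH 7.4, 100 mM NaCl, 5 mM DTT); compounds displacing dye or blocking filaments lower signal.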
# HEK293 cAMP cs = raises cAMP in parental HEK293 cells, TSHR agonist counter-screen. Potency, µM (titrated, usually from 57.1 µM), for the others: top-dose activation, actives largely listed as activators. parental HEK293 CNG cAMP sensor, membrane potential fluorescence. AID 938. 73,000 tested, 2.5% active; also: % of control where 0% means no effect; nearly all actives have a fitted effect of over 55% in size
#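 Parental HEK 293 cells stably expressing a cAMP-gated CNG channel were loaded with membrane potential dye containing 100 uM RO 20-1724 for 60 min. Compound added for 30 min; depolarization read as fluorescence intensity at 590 nm.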
# DNA Pol III inh = blocks replication by bacterial DNA polymerase III holoenzyme | reconstituted DNA polymerase III holoenzyme replication, biochemical | Potency, µM (titrated, usually from 57.1 µM), for inactives: top-dose activity change, negative = inhibition | 71,000 tested, 0.25% active | AID 603; also: % is scaled to controls: 0 for no effect and ±100 for the full control effect
#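 Reconstituted *E. coli* holoenzyme (0.35 nM Pol III, 1 nM beta, 154 nM SSB, 2 nM primase) was preincubated with compound for 15 min at RT. Synthesis on 1.4 nM ssM13Gori ran 35 min, then was stopped with PicoGreen/EDTA and read as dsDNA fluorescence.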
# * hit, by the source's call; i = inactive; ? = inconclusive; . = no result given; ! = not active in a repeat; [ ] = remark or other dose. Unless noted, calls follow the shape of the dose curve; as a rule, active = well fitted curve in the direction sought with a large enough effect; inconclusive = small, poorly fitted or top-dose-only effect, or another doubt; inactive = no such curve, though single readings can be large; an effect the other way counts as inactive or inconclusive. Potency is read from the fitted curve at half-maximal effect.
SMILES,Hsp90 Hop PPI,TSHR ag,Tau fil binding,HEK293 cAMP cs,DNA Pol III inh
O=Nc1c(-c2c(O)[nH]c3ccccc23)[nH]c2ccccc12,12.6µM*!,?,0.398µM*,-104.8%,-14.3%
CCCCCc1c(O)c2ccccc2[nH]c1=O,0.1%,3.7%,-13.5%,10.5%,10.3%
O=C(CCC1CCCCC1)Nc1c2c(nn1-c1ccc(F)cc1)CS(=O)(=O)C2,-4.2%,?,-3.6%,3.16µM*,1.1%
COc1ccc(-c2cc(C(F)F)n3ncc(C(=O)N4CCN5CCCC5C4)c3n2)cc1 (stereo not drawn),-0.1%,?,-22.5%,15.8µM*,-2.0%
Cc1cc(C(=O)N[C@H](c2ccccc2)[C@@]2(C)C[C@@H]2[C@@H](C)C(=O)Nc2ccc3ccccc3c2)no1,-10.3%,?,80.1%,1.58µM*,22.5%
Cn1cccc1C(=O)N1CCC2(CCN(C(=O)Nc3cccc(F)c3)CC2)CC1,-8.2%,-4.2%,7.9%,-3.8%,3.8%
O=C(Cn1nc(C(F)(F)F)c2c1CCCC2)Nc1ccc2c(c1)OCO2,1.0%,2.3%,-8.1%,9.5%,-7.4%
Cc1ccc2oc(=O)n(CCOc3ccccc3Cl)c2c1,10.3%,?,121.2%,?,1.0%
COc1ccc(-c2ccc3c(n2)CCCN3C[C@H](O)CN2CCCc3nc(C)c(C)cc32)cc1,.,-11.1%[11.4 µM],.,-6.7%[11.4 µM],.
FC(F)(F)c1ccc(N2CCN(c3cc(-c4ccccc4)nc4ncnn34)CC2)nc1,-1.8%,?,35.6%,15.8µM*,-1.4%
C/C(=N\[N+](C)(C)C)c1ccc(C)c(C)c1,-1.4%[11 µM],-0.3%[11.4 µM],3.1%[11.4 µM],2.6%[11.4 µM],-10.7%[11.4 µM]
CN(C)C(=O)c1ccc(-c2nc(NCc3ccccc3)c3ccccc3n2)cc1,-0.6%,?,4.2%,?,3.4%
O=C(O)C[C@H](Cc1ccccc1Cl)C(=O)O,-2.9%[11 µM],2.2%[11.4 µM],-5.9%[11.4 µM],2.9%[11.4 µM],1.6%[11.4 µM]
N#Cc1cccc(-c2nccc(NCc3cccnc3)n2)c1,6.0%,4.5%,-8.1%,8.7%,-14.1%
O=C(NCc1ccco1)C(c1ccco1)N(CCc1ccccc1)C(=O)Cn1nnc2ccccc21 (stereo not drawn),-9.0%,?,179.1%,15.8µM*,0.9%
COc1ccccc1-c1ccc2ncnc(Nc3ccccc3)c2c1,8.3%,?,62.6%,15.8µM*,25.2%
COc1ccc(-c2cc(C(F)F)n3ncc(C(=O)NCC4CCCO4)c3n2)cc1 (stereo not drawn),5.6%,?,-18.5%,7.94µM*,-5.7%
CCC(=O)N1CCN(c2ccccc2NC(=O)COc2cccc(C)c2)CC1,-2.9%,?,28.6%,20µM*,-1.2%
Cc1nn(-c2ccc(S(=O)(=O)O)cc2)c(O)c1N=Nc1ccc(-c2ccc(N=Nc3ccc4c(S(=O)(=O)O)cc(S(=O)(=O)O)c(N)c4c3O)c(O)c2)cc1O.[Cu].[Cu],-16.1%[11 µM],-2.7%[11.4 µM],-22.5%[11.4 µM],4.8%[11.4 µM],1.26µM*
O=C(c1ccccc1-c1nc(-c2ccc(F)cc2)no1)N1CCCC1,-1.2%,23.3%,-0.2%,24.9%,1.5%
Oc1c(CN2CCN(c3ccccn3)CC2)cc(Cl)c2cccnc12,7.94µM*,22.7%,-23.5%,5.6%,-4.7%
CC(C#N)Sc1ncnc2sc3c(c12)CCC3 (stereo not drawn),8.1%,?,11.8%,25.1µM*,0.2%
CN(C)c1nc(-c2ccoc2)nc2ccccc12,-11.4%,6.4%,15.8µM*,6.1%,-3.3%
Oc1ccc(CNc2ccccc2F)c2cccnc12,5.01µM*,0.9%,-4.9%,20.6%,-2.6%
C#CCCCO/N=C1/C[C@@H](O)[C@@H](O)[C@@H]2[C@@H]3C(=O)N(C4CCCCC4)C(=O)[C@H]3CC[C@@H]12,.,-6.8%[11.4 µM],.,-11.3%[11.4 µM],.
SMILES,Hsp90 Hop PPI,TSHR ag,Tau fil binding,HEK293 cAMP cs,DNA Pol III inh
CC[C@H]1C(=O)OC[C@@H]1Cc1cncn1C,-9.7%,19.3%,?,-0.8%,-5.8%
C[C@]12CC[C@H]3c4ccc(OC[C@H]5CO5)cc4CC[C@H]3[C@H]1CC[C@@H]2O,.,-0.2%[11.4 µM],.,6.2%[11.4 µM],.
c1ccc(Nc2nc(-c3ccoc3)nc3ccccc23)cc1,0.9%,?,12.6µM*,?,-4.5%
Cc1cc(/C=N/n2cnnc2)c(C)n1-c1ccc(OCc2ccc(F)cc2)cc1,-19.2%[11 µM],?,219.5%[11.4 µM],?,-0.1%[11.4 µM]
CC(=O)N1CC2(CC2)CC1c1ccccc1 (stereo not drawn),-0.2%,-4.0%,5.9%,3.3%,-0.2%
COCCNc1nc(-c2ccc(N(C)C)cc2)nc2ccccc12,-7.9%,?,i,-63.2%,-8.1%
O=C(Nc1c2c(nn1-c1ccc(F)cc1)CS(=O)(=O)C2)C12CC3CC(CC(C3)C1)C2,1.8%,?,-8.6%,15.8µM*,0.3%
CN(C)C(=O)c1ccc(-c2nc(Nc3ccccc3)c3ccccc3n2)cc1,-0.3%,20µM*,16.5%,13.7%,-0.6%
COc1ccccc1Nc1nc(C)cc(=O)[nH]1,-6.7%,5.0%,13.2%,-0.3%,-0.9%
CCn1c(SCC(=O)N2CCCC2)nc2c(c1=O)SC(C)C2 (stereo not drawn),-0.8%,.,-8.9%,20.8%,2.2%
Cc1ccccc1OCC(=O)Nc1ccccc1N1CCCCC1,?,?,9.3%,?,-3.1%
c1ccc2c(c1)nnn2-c1ncnc2sc3c(c12)CCCC3,27.1%,?,-5.3%,?,1.0%
COc1cccc(-c2nccc(NCc3ccc(OC)cc3OC)n2)c1,1.9%,?,-7.1%,?,2.0%
Cc1cc(C)c(S(=O)(=O)Nc2ccc(O)cc2)c(C)c1,-4.3%,?,-3.7%,?,-4.5%
CCCn1cnc2c(c1=O)c1nc3ccccc3nc1n2Cc1ccccc1OC,0.2%,3.5%,-18.3%,13.8%,-0.1%
CCOc1c(OC)cccc1C1CC(=O)Nc2cc3c(cc21)OCCO3 (stereo not drawn),-6.3%,25.1µM*,-9.1%,29.2%,-9.5%
COCCOC(=O)C1=C(C)NC2=C(C(=O)CC(C)(C)C2)C1c1cccnc1 (stereo not drawn),0.8%,-0.8%,22.6%,9.0%,-2.8%
CCc1ccc2oc(-c3cc(N)cc(C)c3O)nc2c1,-3.5%,-38.5%,12.6µM*,-14.3%,-0.4%
Cc1nc(N)sc1-c1csc(Nc2ccccc2)n1,?,-4.9%,20µM*,-19.6%,-1.0%
CCCOc1c(OC)cccc1C1CC(=O)Nc2cc(OC)c(OC)c(OC)c21 (stereo not drawn),-6.8%,14.5%,-1.4%,4.8%,-1.8%
O=C1CCCC2=C1C(c1ccco1)Nc1ccc(C(=O)c3ccccc3)cc1N2 (stereo not drawn),?,-14.7%,6.31µM*,-3.4%,-16.2%
O=C(NCCCn1ccnc1)C(F)(F)C(F)(F)C(=O)NCCCn1ccnc1,25.1µM*,-0.4%,15.0%,1.3%,-4.6%
Cn1c(Nn2cnnc2)nc2ccccc21,-6.2%,?,5.1%,3.16µM*,-2.7%
O=C(OCc1nnc(-c2ccccc2)o1)c1ccc2c(c1)OCO2,8.6%,?,-0.2%,39.8µM*,-8.3%
COc1cc(CN2CCCCC2)cc2cc(C(=O)O)c(=O)oc12,-1.3%[11 µM],1.3%[11.4 µM],3.7%[11.4 µM],14.8%[11.4 µM],-10.6%[11.4 µM]
Cc1ccc(N=Cc2ccc(O)cc2O)cc1F,-2.8%,?,-29.7%,?,0.3%
CCN(CC)c1ccc(NC(=O)Nc2cccc(C(C)=O)c2)cc1,-12.7%,-30.5%,20µM*,-13.0%,2.2%
